# Among all 290,000 compounds or so, about 150 (0.052%) were called active. The sample as a whole holds a higher share of actives than the screen did. Potency and affinity values are given separately. Values without a mark were called inactive.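 How the source made its calls: active means inhibition of at least 50% with at least 30 cells and total cytoplasm GFP at most 10,000,000; inconclusive means under 30 cells or total GFP of 10,000,000 plus; inactive means the rest.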
# Biological target: G-protein coupled receptor 35 (Homo sapiens) (UniProt Q9HC97)
# Assay: inhibition of zaprinast-stimulated GPR35 beta-arrestin translocation – imaging, U2OS, beta-arrestin-GFP, zaprinast agonist, primary screen (AID 2058)
# Settings: zaprinast antagonism, at 10 µM, hits give high values
# Sequence of G-protein coupled receptor 35 (Homo sapiens) (Q9HC97 whole entry, looked up): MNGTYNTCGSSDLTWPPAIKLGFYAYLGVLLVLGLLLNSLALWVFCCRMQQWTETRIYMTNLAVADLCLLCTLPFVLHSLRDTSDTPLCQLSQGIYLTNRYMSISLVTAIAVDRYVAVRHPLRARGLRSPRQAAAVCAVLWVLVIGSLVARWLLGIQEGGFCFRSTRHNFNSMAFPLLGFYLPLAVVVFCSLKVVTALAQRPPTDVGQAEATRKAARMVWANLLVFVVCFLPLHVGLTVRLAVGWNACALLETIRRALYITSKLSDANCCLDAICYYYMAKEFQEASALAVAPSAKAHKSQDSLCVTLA
row,SMILES,inhibition
1,N#C/C(=C/c1ccc(N2CCOCC2)o1)c1ccc(Cl)cc1,-12.2%
2,COc1ccc(N2CCN(C3CC(=O)N(Cc4ccccc4)C3=O)CC2)cc1 (centres undefined),6.4%
3,COC(=O)c1cc(NC2c3ccccc3C(=O)N2c2cccnc2)cc(C(=O)OC)c1 (centres undefined),-4%
4,Cc1cc(N2C(=O)C(O)=C(C(=O)c3ccc(C)o3)C2c2ccc([N+](=O)[O-])cc2)no1 (centres undefined),4.2%
5,O=C(CCN1C(=O)/C(=C/c2ccc3c(c2)OCO3)SC1=S)Nc1ccccc1,15.7%
6,CN(C(=O)c1ccc2ccccc2c1)c1ccccn1,13.4%
7,CN1CCc2c(sc3nc(NN)n(Cc4ccccc4)c(=O)c23)C1,12.8%
8,O=C(CCCN1C(=O)/C(=C\c2ccccc2)SC1=S)Nc1ccc(O)cc1C(=O)O,-10%
9,CCOCC(O)CS(=O)(=O)c1ccccn1 (centres undefined),-4.6%
10,O=C(CN1C(=O)S/C(=C\C=C\c2ccccc2)C1=O)Nc1ccc(C(=O)O)cc1,-0.2%
11,COc1ccc(NC(=O)c2cc3c([nH]c4ccccc43)c(C)n2)cc1,-5.7%
12,COc1ccc(C(=O)/C=C/c2ccc(N3CCCCC3)c([N+](=O)[O-])c2)cc1,2.4%
13,COc1ccc(/C=C2\CC/C(=C\c3ccc(OC)c(OC)c3)C2=O)cc1OC,-1.3%
14,N#CC(C#N)=C1C=C2C=C(N3CCCCC3)CCC2CC1 (centres undefined),11.2%
15,FC(F)(F)c1ccccc1N/N=C/c1cccnc1,-3.9%
16,CCC(NC(=O)NC1CCCCC1)c1ccccc1 (centres undefined),103% (active)
17,CCc1nnc(NC(=O)c2cc(S(=O)(=O)N3CCOCC3)ccc2N2CCCCC2)s1,4.8%
18,C=CCn1c(SCC(=O)N(C)C2CCS(=O)(=O)C2)nnc1-c1ccncc1 (centres undefined),11.4%
19,CCCn1c(=O)[nH]c(=O)c2c1nc(-c1ccc(C(F)(F)F)cc1)n2CCOC,2.1%
20,COc1ccc(OC)c(N(CC(=O)Nc2ccc3c(c2)OCCO3)S(C)(=O)=O)c1,-8.2%

row,SMILES,inhibition
1,O=C(Nc1ccc(C2=NCCN2)cc1)c1ccc(C(=O)Nc2ccc(C3=NCCN3)cc2)c([N+](=O)[O-])c1,-3.6%
2,COC(=O)c1cc(OC)c(OC)cc1N1C(=O)CCCC1=O,8.7%
3,N#C/C(=C/c1ccc(N2CCOCC2)o1)c1ccc(Br)cc1,37.8%
4,Cc1ccc(-c2cccc(C(=O)NCCc3ccccc3)n2)c2ccccc12,-3.7%
5,COc1ccc2c(c1)NC(c1cc(Cl)cc(Cl)c1O)c1cccn1-2 (centres undefined),12.6%
6,Cn1cc(/C=C/C(=O)N2CCCC(C(=O)c3ccc(C(C)(C)C)cc3)C2)cn1 (centres undefined),-6.4%
7,CCN1C(=O)/C(=C/C=C2\N(CC)c3cc(S(=O)(=O)N(C)C)ccc3N2c2ccccc2)SC1=S,62% (active)
8,CC1(C)CC(NCCN2CCN(C3=CC(=C(C#N)C#N)CC(C)(C)C3)CC2)=CC(=C(C#N)C#N)C1,-1%
9,CC(C)NC(=O)/C(C#N)=C/c1ccc(N(C)C)o1,19.2%
10,O=Cc1[nH]c2ccccc2c1N(C(=O)CCl)c1ccc([N+](=O)[O-])cc1,80.7% (active)
11,Cn1c(SCc2ccc(Br)cc2)nc2c(c1=O)SCC2,-9.1%
12,Cc1ccc(Cn2ncc3c(N4CCN(C)CC4)ncnc32)cc1,-0.4%
13,CC1CN(CCC(=O)Nc2ccc3c(c2)OCO3)CC(C)O1 (centres undefined),-12%
14,CCOc1ccc(CN2CCN(Cc3cccc4nonc34)CC2CCO)cc1 (centres undefined),97.5% (active)
15,CCN1CC=C2C(C#N)=C(N)C(C#N)(C#N)[C@H](c3ccoc3)[C@H]2C1,67.4% (active)
16,N#C/C(=C/c1ccc(N2CCCCCC2)o1)c1cccc(F)c1,104% (active)
17,O=C1/C(=C\c2cc([N+](=O)[O-])ccc2O)SC(=S)N1Cc1ccc(Cl)cc1,61.1% (active)
18,Brc1ccc(N=C/C=C/C=C/Nc2ccc(Br)cc2)cc1,40.6%
19,COc1cccc(/C=C2\SC(=S)N(CCC(=O)Nc3ccc(O)cc3)C2=O)c1,-4.8%
20,O=C(c1ccsc1)N1CCCC(Nc2ccc(F)c(F)c2)C1 (centres undefined),0%

row,SMILES,inhibition
1,CCOc1ccc(/C=C2\SC(=S)NC2=O)cc1OC,-8%
2,CCOC(=O)N1CCN(C(=O)COC(=O)c2ccc(O)cc2O)CC1,-5.5%
3,Cc1ccc(C(OCC(O)CNC(CO)C(O)c2ccc([N+](=O)[O-])cc2)c2ccccc2)cc1 (centres undefined),2%
4,CC(C)C(C)NC(=O)CN1C(=O)NC2(CCc3ccccc32)C1=O (centres undefined),9.4%
5,NS(=O)(=O)c1ccc(CCNC(=O)CCCOc2ccccc2)cc1,3.9%
6,Oc1ccc(Nc2nc(-c3ccccc3F)nc3ccccc23)cc1,-5.3%
7,COc1cc(/C=N/NC(=O)CC2(C)OCCCO2)ccc1OCc1ccccc1,-7.2%
8,CC1=CC(=C(C#N)c2nc3ccccc3s2)C=C(C)N1CC1CCCO1 (centres undefined),3.3%
9,COc1cc([N+](=O)[O-])cc(/C=C2/SC(=S)N(Cc3ccccc3)C2=O)c1O,2.7%
10,Cc1nc(CC(=O)O)c(-c2ccccc2)s1,-2.4%
11,CCOC(=O)c1ccc(NC(=O)CCc2c(C)nc3ncnn3c2C)cc1,10.9%
12,CCOC(=O)CCCSc1nc2sc3c(c2c(=O)[nH]1)CCC3,1.8%
13,O=C(NCCN1CCN(c2ccccc2)CC1)C1CCN(S(=O)(=O)N2CCOCC2)CC1,17.1%
14,O=C1/C(=C/c2ccc(O)c([N+](=O)[O-])c2)SC(=S)N1Cc1ccccc1,0.6%
15,Cc1ccc(/C=C(\C#N)C(=O)NC(C)c2ccccc2)o1 (centres undefined),-5.7%
16,CC(=O)Nc1ccc(C(=O)/C=C/c2ccco2)cc1,-4.1%
17,COC1CCN(C(=O)c2cc(COc3ccc(-n4cncn4)cc3)on2)CC1,17.9%
18,CCC1(C)Cc2ccccc2-c2[nH][nH]c(=O)c21 (centres undefined),-5.1%
19,COc1ccccc1N1CCN(S(=O)(=O)c2ccc(Cl)s2)CC1,-2.5%
